Data published in paper PMC4336329 (PLoS ONE, 2015).
About 14,000 (4.5%) of roughly 310,000 compounds showed an effect of 50% or more. Effects have a minus sign here. This excerpt belongs to a sample that is enriched for strong results.

Target: human ether-à-go-go-related gene (hERG) potassium channel (human, UniProt Q12809)
Experiment: primary screen, population patch clamp on CHO cells stably expressing hERG; higher = less effect of the substance
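Further: peak tail current of the secondary pulse compared with the same well before compound.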

human ether-à-go-go-related gene (hERG) potassium channel, sequence (Q12809 whole entry, looked up): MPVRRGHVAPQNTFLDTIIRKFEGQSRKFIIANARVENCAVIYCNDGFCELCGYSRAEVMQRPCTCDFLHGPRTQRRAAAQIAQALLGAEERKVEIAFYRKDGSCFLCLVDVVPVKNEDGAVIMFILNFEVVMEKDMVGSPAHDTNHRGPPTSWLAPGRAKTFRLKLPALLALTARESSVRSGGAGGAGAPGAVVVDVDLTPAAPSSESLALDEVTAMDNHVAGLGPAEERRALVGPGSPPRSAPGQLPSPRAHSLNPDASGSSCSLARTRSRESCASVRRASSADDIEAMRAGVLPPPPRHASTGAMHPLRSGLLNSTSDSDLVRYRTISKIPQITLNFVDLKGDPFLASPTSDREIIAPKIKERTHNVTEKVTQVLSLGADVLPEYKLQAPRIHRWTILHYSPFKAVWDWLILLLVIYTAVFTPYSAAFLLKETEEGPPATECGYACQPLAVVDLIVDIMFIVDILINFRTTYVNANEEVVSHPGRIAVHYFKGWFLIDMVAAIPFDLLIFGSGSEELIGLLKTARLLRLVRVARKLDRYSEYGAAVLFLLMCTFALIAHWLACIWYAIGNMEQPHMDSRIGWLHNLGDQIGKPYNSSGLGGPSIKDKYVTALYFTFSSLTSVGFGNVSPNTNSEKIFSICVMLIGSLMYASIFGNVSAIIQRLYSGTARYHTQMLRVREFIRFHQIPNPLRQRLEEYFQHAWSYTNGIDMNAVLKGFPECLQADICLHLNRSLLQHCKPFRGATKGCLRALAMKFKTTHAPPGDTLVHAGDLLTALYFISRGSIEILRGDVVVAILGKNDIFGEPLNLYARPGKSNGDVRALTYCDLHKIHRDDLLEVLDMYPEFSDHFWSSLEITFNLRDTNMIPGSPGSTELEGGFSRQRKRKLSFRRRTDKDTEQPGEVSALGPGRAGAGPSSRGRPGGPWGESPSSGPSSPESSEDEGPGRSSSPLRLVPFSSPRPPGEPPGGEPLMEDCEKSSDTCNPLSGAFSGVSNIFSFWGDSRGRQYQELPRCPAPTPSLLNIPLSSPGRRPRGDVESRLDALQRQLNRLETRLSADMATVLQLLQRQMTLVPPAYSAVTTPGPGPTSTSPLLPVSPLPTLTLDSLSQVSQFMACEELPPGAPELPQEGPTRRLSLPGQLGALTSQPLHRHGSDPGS

Row | Compound | hERG current change (%, negative = inhibition) at 10uM [%]
1 | OC(COc1ccccc1)Cn1c2ccccc2c2ccccc21 (stereo not shown) | 6
2 | CCCCCCNC(=O)N[C@H](Cc1ccc(O)cc1)C(=O)NCCC[C@H]1CN2C(=NC[C@H]2CCC)N1CC1CCC1 | 9.27
3 | CS(=O)(=O)CCC(C(=O)n1nnc2ccccc21)N1C(=O)c2ccccc2C1=O (stereo not shown) | -3.22
4 | COc1ccccc1CNC(=O)COc1ccc(C)nc1[N+](=O)[O-] | 18.3
5 | O=[N+]([O-])c1ccc(CN2CCN(c3ccccc3)CC2)o1 | 9.7
6 | OCC1(Cc2ccccc2C(F)(F)F)CCN(Cc2ccccc2)CC1 | -41.3
7 | O=C(CCC1N=C2c3ccccc3N=C(SCC(=O)NCC3CCCO3)N2C1=O)NCc1ccc(F)cc1 (stereo not shown) | 2.89
8 | CCN(CC)CCn1c(SCC(=O)Nc2ccc3c(c2)CCC3)nc2ccccc2c1=O | -83
9 | COc1ccccc1C(=O)N/C(=C\c1ccc(Br)cc1)C(=O)NCCCO | -34.3
10 | COc1ccc(/C=C(/NC(=O)c2ccco2)C(=O)NCCc2ccccc2)cc1 | -52.6
11 | CCN(CC(=O)Nc1ccccc1SC)Cc1nc2ccccc2c(=O)[nH]1 | -23.9
12 | O=C(COC(=O)c1cc(=O)c2ccccc2o1)Nc1ccc2ccccc2c1 | 17.6
13 | Cc1ccc(S(=O)(=O)N2CCN(C)CC2)cc1C(=O)NC1CCCCC1 | -19.5
14 | CN(CCOc1ccc(Cl)cc1)C(=O)Cc1ccc(S(=O)(=O)N2CCOCC2)s1 | -73.1
15 | COc1cccc(C(=O)NCC(=O)N/N=C/c2cn[nH]c2-c2ccccc2)c1 | -4.6
16 | CC(=O)c1c(O)cc(=O)oc1-c1ccc(C)cc1 | 16.7
17 | COc1ccc(CN2C(=O)CCC2(C)C(=O)NC2CCCCCC2)cc1 (stereo not shown) | -13.8
18 | CCOc1ccc(CN2CCN(C/C=C/c3ccc(OC)cc3)CC2CCO)cc1 (stereo not shown) | -88.7
19 | CCCCc1cc(=O)oc2c(CN(C)C)c(O)c(Cl)cc12 | -1.34
20 | CC(C)[C@H](NC(=O)C1CCN(S(=O)(=O)c2ccccc2)CC1)C(=O)NCc1ccccc1 | 10.2
21 | N#C/C(=C\c1ccc(O)c(O)c1)C(=O)NCCCc1ccccc1 | -1.59
22 | COc1ccc(-c2nnn(-c3cc(Cl)cc(Cl)c3)c2N)cc1 | 18.3
23 | O=C(CN1CCN(S(=O)(=O)c2ccccc2)CC1)Nc1ccccc1C(=O)c1ccccc1 | -19.4
24 | Cc1ccc(NC2=NCC(=O)N2C2CCCC2)cc1.Cl | 14.7

Row | Compound | hERG current change (%, negative = inhibition) at 10uM [%]
25 | COc1ccc(C(=O)Oc2cccc(/C=N/NC(N)=S)c2)cc1 | 11.7
26 | C=CCn1c(SCc2ccc(C(=O)O)cc2)nc2sc(C)c(C)c2c1=O | -4.36
27 | Cc1ccc(Nc2nc(N)c([N+](=O)[O-])c(N3CCC(C)CC3)n2)cc1C | 7.13
28 | O=C(C[n+]1cnn(CC(=O)c2ccc(Cl)cc2Cl)c1)c1ccc([N+](=O)[O-])cc1.[Br-] | -73.3
29 | Cc1ccc(C(OCC(O)CNC(C)c2ccccc2)c2ccccc2)cc1 (stereo not shown) | -58.2
30 | C/C(=N\NC(=O)c1ccccc1O)c1ccc(NC(=O)c2ccccc2)cc1 | 15.3
31 | Cc1ccc(NC(=Nc2ccc(Br)cc2)N2CCOCC2)cc1C | -63.8
32 | CCc1ccccc1NC(=O)C1CCCN1S(=O)(=O)c1ccc2c(c1)n(C)c(=O)c(=O)n2C (stereo not shown) | -3.91
33 | COc1ccc(CNCC(O)COCc2cccs2)cc1 (stereo not shown) | -60.8
34 | O=C(O)CNC(=O)/C(=C/c1cccc([N+](=O)[O-])c1)NC(=O)c1ccco1 | -1.47
35 | COc1ccc(C(CC(=O)N2CCCC2)C(C)C)cc1 (stereo not shown) | -2.25
36 | NC(=O)c1cc(-c2csc(NCCc3ccccc3)n2)ccc1O | 6.05
37 | Cc1ccc(-n2nc3c(=O)n(C(C)C(=O)NCCC4=CCCCC4)nc(C)c3c2C)cc1 (stereo not shown) | -51.4
38 | O=C1OCCN/C1=C\C(=O)c1ccc(Cl)cc1 | 14.5
39 | C=C(C)c1cccc(C(C)(C)NC(=O)NCc2ccncc2)c1 | -9.41
40 | CCn1c(SCC(=O)NCc2ccc3c(c2)OCO3)nnc1-c1ccco1 | -5.03
41 | Clc1ncccc1-c1nc2ccccc2n1Cc1ccccc1 | -33.5
42 | COc1ccc(C(CNC(=O)c2cccc(S(=O)(=O)N3CCCCC3)c2)N2CCCC2)cc1 (stereo not shown) | -43.8
43 | COc1ccc(-n2nc(C(=O)NCc3ccco3)c3ccccc3c2=O)cc1 | -17.1
44 | COc1ccccc1NC(=S)N1CCc2cc(OC)c(OC)cc2C1 | -0.62
45 | COC(=O)C1CCN(C(=O)COC(=O)c2ccc(=O)n(Cc3ccccc3)n2)CC1 | -4.78
46 | Cc1ccc(/C(=C\CN2CCCC2)c2ccccn2)cc1.Cl | -55.4
47 | CCCCC/S(CC1CC1(Cl)Cl)=N\S(=O)(=O)c1ccc(C)cc1 (stereo not shown) | 15.8
48 | Cc1ccc(S(=O)(=O)N/N=C/c2ccccc2O)cc1 | 12.9

Row | Compound | hERG current change (%, negative = inhibition) at 10uM [%]
49 | Cc1ccc2c(c1)C(c1ccccc1)N(C(=O)c1ccc(S(=O)(=O)N3CCOCC3)cc1)CC(=O)N2 (stereo not shown) | -19.1
50 | Cc1ccc(S(=O)(=O)N2CCCCC2)cc1NC(=O)CSc1ccc2c(c1)OCCO2 | -9.32
51 | C=CCc1c(C)nc(C)nc1N/N=C/c1ccc(F)cc1 | -30.9
52 | CCOC(=O)C1CCN(Cc2cn[nH]c2-c2ccccc2)CC1.O=C(O)C(=O)O | -9.8
53 | CCOc1ccc(S(=O)(=O)N2CCOCC2)cc1NC(=O)CSCC(=O)Nc1ccc(C)cc1 | -18.2
54 | Cc1ccc(N(CC(=O)N/N=C/c2cccs2)S(C)(=O)=O)cc1 | -3.64
55 | O=c1c2ccccc2nc(CSc2ncnc3nc[nH]c23)n1-c1ccc(Cl)c(Cl)c1 | 5.27
56 | CCOC(=O)c1ccc(N2CN(CCc3ccccc3)CNC2=S)cc1 | 6.21
57 | CCOC(=O)c1c(NC(=O)c2ccc(Br)o2)sc2c1CCCC2 | -9.78
58 | C=CCn1c(SCn2nnc3ccccc3c2=O)nnc1-c1ccc(Br)cc1 | -62.7
59 | COc1ccc(C(=O)NC(=S)N2CCN(c3ccc([N+](=O)[O-])cc3)CC2)cc1 | -49.2
60 | CCOc1cc(/C=C(\C#N)C(=O)NCc2cccnc2)ccc1O | -8.66
61 | CC(=O)Nc1ccc(S(=O)(=O)N2CCC(C(=O)NC3CCCC3)CC2)cc1 | -0.813
62 | CCN(c1ccc(NC(=O)CSCc2c(C)noc2C)cc1)C(C)C | -7.72
63 | CCOc1ccccc1NC(=O)C1CCN(c2ccc(S(=O)(=O)N3CCCC3)cc2)CC1 | -6.65
64 | CS(=O)(=O)N1CCN(c2ccnc3cc(Cl)ccc23)CC1 | -78.6
65 | CCCCN(C)C(=O)c1cn(CC)c2ccc(S(=O)(=O)N(C)C)cc2c1=O | 8.08
66 | COc1ccc(N2CCN(CCCNC(=O)Cn3c(=O)c4cccn4c4cccnc43)CC2)cc1 | -57.2
67 | Cl.c1ccc(CCNCc2cccnc2)cc1 | -0.175
68 | O=C(CSc1nnc2ccc(-c3ccncc3)nn12)Nc1ccc(F)cc1 | -63.2
69 | CCNc1nc(NCC)nc(N/N=C/c2ccc(Br)cc2)n1 | -74.6
70 | CCC1(c2ccccc2)NC(=O)N(CC(=O)Nc2ccccc2N2CCCCC2)C1=O (stereo not shown) | -15.8
71 | Cc1cccc(-c2nnc(SCC(=O)O)n2Cc2ccccc2)c1 | -6.26
72 | CC(=O)n1cc([C@@H]2C=C(C(=O)N3CCOCC3)O[C@H](OCCCCO)C2)c2ccccc21 | -51.6

Row | Compound | hERG current change (%, negative = inhibition) at 10uM [%]
73 | Cc1c(N2CCCC2)cc2c(c1NC(=O)c1ccccc1Cl)C(C)(C)CC2(C)C | -25.6
74 | O=C1CSC(=S)N1c1cccnc1 | -7.65
75 | O=C(NC(=S)N1CCN(Cc2ccccc2)CC1)c1ccccc1 | 6.47
76 | O=C(Nc1ccccc1C(=O)NCCCn1ccnc1)c1ccc(Cl)cc1Cl | -47.1
77 | COc1ccc(C(=O)C2CCCN(C(=O)Cn3ccc(C)n3)C2)cc1OC (stereo not shown) | 19.1
78 | Cc1ccc(OS(=O)(=O)c2ccccc2)c(/C=N/N=C2\NC(=O)C(C)S2)c1 (stereo not shown) | -0.524
79 | CS(=O)(=O)c1ccc(C(=O)NC2CCCc3ccccc32)cc1 (stereo not shown) | 20
80 | CC(O)CNc1nc2c(c(=O)n(Cc3ccc(Br)cc3)c(=O)n2C)n1C (stereo not shown) | -12.6
81 | COC(=O)N1CCN(c2ccc(Cl)c(Cl)c2)CC1 | -1.86
82 | COc1cccc(-c2nn3c(-c4cc(C)[nH]n4)nnc3s2)c1 | -57.5
83 | O=C(NC(Cc1c[nH]c2ccccc12)c1nnc2n1CCCCC2)c1ccccc1 (stereo not shown) | 18.7
84 | Cc1onc(-c2ccccc2)c1C(=O)OCC(=O)NC(C)c1ccc(Cl)cc1 (stereo not shown) | -7.03
85 | COc1ccc2[nH]c3c(=O)n(/N=C/c4ccc(OC)c(CN5CCCC5)c4)c(C)nc3c2c1 | -45.3
86 | CC(C)CN1CCN(Cc2ccc3ncccc3c2)CC1CCO (stereo not shown) | -13.2
87 | COc1ccc(C(NC(N)=O)c2ccccc2)cc1 (stereo not shown) | 10.3
88 | COc1cc2nc(N3CCN(C(=O)c4ccco4)CC3)nc(N)c2cc1OC.Cl | -35.9
89 | CCNC(=S)NNC(=O)Cn1c(=O)c2c(ncn2CCOC)n(Cc2ccccc2)c1=O | 15.3
90 | Cc1c(C(=O)N2CCC(n3nccc3NC(=O)C3CC3)CC2)[nH]c2ccc(Cl)cc12 | -59.4
91 | COc1ccc(CNC(=O)C2C3C=CC4(CN(Cc5cccnc5)C(=O)C24)O3)cc1 (stereo not shown) | -16.2
92 | O=C(c1nn(Cc2ccccc2)c(=O)c2ccccc12)N1CCN(C/C=C/c2ccccc2)CC1 | -57.7
93 | CCc1cc(Br)ccc1N1C(=O)C2CC=CCC2C1=O (stereo not shown) | 5.21
94 | CC1=Nn2c(nnc2-c2ccco2)SC1 | -3.87
